# Inconclusive results are not listed. Activity calls are given as the source filed them. Unless noted, calls follow the shape of the dose curve; as a rule, active = well fitted curve in the direction sought with a large enough effect; inconclusive = small, poorly fitted or top-dose-only effect, or another doubt; inactive = no such curve, though single readings can be large; an effect the other way counts as inactive or inconclusive.
# How the values were obtained:
# [1] = target: Catechol O-methyltransferase (Homo sapiens) (UniProt P21964); assay: Confirmatory Screen for Target Class Profiling of Small Molecule Inhibitors of Methyltransferases (AID 1745852; calls by dose curve; also: potency is read from the fitted curve at half-maximal effect; as to activity change, negative = inhibition: % is scaled to controls: 0 for no effect and ±100 for the full control effect); conditions: MTase-Glo luminescence, SAH detection, recombinant enzyme; measured here: COMT max response; stronger effect = lower value
# [2] = target: Guanidinoacetate N-methyltransferase (Homo sapiens) (UniProt Q14353); assay: as above; conditions: MTase-Glo luminescence, SAH detection, recombinant enzyme; activity change, negative = inhibition: at 57.3 µM (top of the series) unless noted; series mostly up to 57.3 µM
# [3] = target: Nicotinamide N-methyltransferase (Homo sapiens) (UniProt P40261); assay: as above; conditions: MTase-Glo luminescence, SAH detection, recombinant enzyme; measured here: NNMT max response; stronger effect = lower value
# [4] = target: Phenylethanolamine N-methyltransferase (Homo sapiens) (UniProt P11086); assay: as above; conditions: MTase-Glo luminescence, SAH detection, recombinant enzyme; measured here: PNMT max response; stronger effect = lower value
# [5] = target: DNA repair nuclease/redox regulator APEX1 (Homo sapiens) (UniProt P27695); assay: qHTS Validation Assay for Inhibitors of the Human Apurinic/apyrimidinic Endonuclease 1 (APE1) (AID 1705;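 also: TAMRA fluorescence gain over two minutes as APE1 cuts a quenched THF abasic duplex; % is scaled to controls: 0 for no effect and ±100 for the full control effect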); conditions: purified APE1 endonuclease activity, fluorescence, titration; series mostly up to 57.1 µM
# How it was run: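 Activity read as rising fluorescence (598 nm emission, 525 nm excitation) from incision of a TAMRA/BHQ-2 duplex carrying a THF abasic site (50 nM). Compound and enzyme sat 15 min at RT before substrate start; signal change between first and third 60-s reads.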
# [6] = Counterscreen for APE1 Inhibitors: Fluorescent Dye Displacement Validation Assay (AID 1707); conditions: fluorescent dye displacement from DNA; series mostly up to 57.1 µM;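 also: plate controls were ThO with dsDNA and no compound for no effect and ThO without dsDNA for full effect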
# How it was run: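 Thiazole Orange displacement from dsDNA: 250 nM ThO with 50 nM TAMRA-labelled abasic-site (tetrahydrofuran) duplex in 50 mM Tris-HCl pH7.5, 50mM NaCl, 2 mM MgCl2, 0.01% Tween-20. Loss of endpoint fluorescence (ex 480 nm, em 540 nm) flags DNA binders.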
# [7] = qHTS for differential inhibitors of proliferation of Plasmodium falciparum line 7G8 (AID 1815); conditions: Plasmodium falciparum 7G8 proliferation inhibition; series mostly up to 28.7 µM;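 also: parasite growth measured after three days of incubation; plate controls were vehicle wells for no effect and reference inhibitor wells for full effect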
# [8] = qHTS for differential inhibitors of proliferation of Plasmodium falciparum line 3D7 (AID 1876);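 also: parasite growth measured after three days of culture; 0% = vehicle wells and -100% = reference inhibitor wells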; conditions: P. falciparum 3D7 proliferation inhibition; series mostly up to 28.7 µM
# [9] = qHTS for differential inhibitors of proliferation of Plasmodium falciparum line D10 (AID 1877); conditions: series mostly up to 28.7 µM;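 also: parasites grown with compound for 72 h before DNA staining; plate controls were vehicle wells for no effect and reference inhibitor wells for full effect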
# [10] = qHTS for differential inhibitors of proliferation of Plasmodium falciparum line Dd2 (AID 1882); conditions: Potency: Plasmodium falciparum Dd2 proliferation inhibition; series mostly up to 28.7 µM;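 also: plate controls were DMSO vehicle for no effect and 0.29 µM artemisinin for full effect; nearly all actives have a fitted effect of over 65% in size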
# How it was run: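 Dd2-infected erythrocytes (0.3% parasitemia, 2.5% hematocrit final) incubated with compound 72 h at 37 C, 5% CO2; lysed with saponin/Triton buffer containing SYBR Green I, incubated overnight in the dark, then read by fluorescence (485/535 nm). Normalized to 0.29 uM artemisinin and DMSO.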
# [11] = qHTS for differential inhibitors of proliferation of Plasmodium falciparum line W2 (AID 1883); conditions: Potency: Plasmodium falciparum W2 proliferation inhibition; series mostly up to 28.7 µM;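 also: potency is read from the fitted curve at half-maximal effect; parasites grown with compound for 72 h before lysis and staining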
# [12] = qHTS for differential inhibitors of proliferation of Plasmodium falciparum line HB3 (AID 1886); conditions: Potency: Plasmodium falciparum HB3 proliferation inhibition; series mostly up to 28.7 µM;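 also: parasites grown with compound for 72 h before SYBR Green readout; plate controls were vehicle for no effect and reference inhibitor for full effect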
# [13] = target: Ferritin light chain (Equus caballus) (UniProt P02791); assay: qHTS Validation Assay for Identification of Novel General Anesthetics (AID 2323); conditions: horse apoferritin, anesthetic-site fluorescent probe displacement; series mostly up to 76.9 µM; also: % is scaled to controls: 0 for no effect and ±100 for the full control effect
# How it was run: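 Competitive displacement of the profluorescent anesthetic 1-AMA (50% saturated, PBS) from 10 uM apoferritin, 10 min, room temperature. Activity is normalized 380/535 nm fluorescence; concentration-response fitted with a four-parameter Hill equation.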
# [14] = target: ATP-dependent DNA helicase Q1 (Homo sapiens) (UniProt P46063); assay: qHTS Validation Assay for Inhibitors of RecQ-Like Dna Helicase 1 (RECQ1) (AID 2353); conditions: recombinant RECQ1 helicase DNA unwinding assay; series mostly up to 25.6 µM;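 also: plate controls were DMSO vehicle for no effect and enzyme-free control for full effect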
# How it was run: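 50 nM RECQ1T1 preincubated 15 min with compound in Tris pH 8.0 buffer with MgCl2, DTT, Tween-20 and 2.5 ug/ml poly(dI-dC); started with 200 nM TAMRA/BHQ-2 forked duplex and 2 mM ATP. Unwinding read as fluorescence (525/598 nm), two reads 2 h apart.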
# [15] = Quantitative high throughput screen for delayed death inhibitors of the malarial parasite plastid, 96 hour incubation (AID 488745); conditions: Plasmodium falciparum growth; series mostly up to 28.7 µM;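 also: luciferase-expressing P. falciparum in erythrocytes at 2% hematocrit and 0.1% parasitemia; % is scaled to controls: 0 for no effect and ±100 for the full control effect; nearly all actives have a fitted effect of over 70% in size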
# How it was run: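 Infected erythrocytes were added to compound in Albumax-supplemented RPMI 1640 at 0.1% parasitemia and 2% hematocrit (final), incubated 96 h at 37 C under 5% CO2, then luciferase reagent was added and luminescence measured.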
# [16] = Quantitative high throughput screen for delayed death inhibitors of the malarial parasite plastid, 48 hour incubation (AID 488752); conditions: Plasmodium falciparum growth; series mostly up to 28.7 µM; also: % is scaled to controls: 0 for no effect and ±100 for the full control effect; nearly all actives have a fitted effect of over 65% in size
# How it was run: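 Readout is firefly luciferase luminescence from a reporter integrated into the parasite genome, with lower signal taken as inhibited growth. Infected red cells (0.1% parasitemia, 2% hematocrit final) are cultured with compound for one 48 h cycle at 37 C.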
# [17] = target: Transient receptor potential cation channel subfamily V member 1 (Homo sapiens) (UniProt Q8NER1); assay: HTS Assay for Compounds that Act as Enhancers of the Vanilloid Receptor 1 (AID 488979); conditions: TRPV1-expressing cells, enhancer of channel activity, stimulated with capsaicin at EC20; series mostly up to 41.7 µM; also: 0% is about no effect
# How it was run: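 TRPV1-expressing cells loaded with Fluo-8 calcium dye; compounds added and calcium influx read kinetically for 3 min (agonist phase), then capsaicin at EC20 added and read 2 min more for enhancement. Fluorescence ex 480/em 520 nm.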
# [18] = target: Thyrotropin receptor (Homo sapiens) (UniProt P16473); assay: qHTS Assay for Antagonists of the Thyroid Stimulating Hormone Receptor (AID 488980); conditions: TSHR-expressing cells, cAMP antagonist read-out; series mostly up to 57.5 µM; also: 0% is about no effect
# How it was run: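 Inhibition of cAMP raised by EC80 TSH (4 nM final) was read by HTRF, with lysate cAMP competing against cAMP-d2 for cryptate antibody after 30 min at room temperature. The cells were transfected HEK293 held in phosphodiesterase inhibitor RO 20-1724 at 70 uM.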
# [19] = target: Thyrotropin-releasing hormone receptor (Homo sapiens) (UniProt P34981); assay: qHTS for Small Molecule Agonists and Allosteric Enhancers of Human TRH Receptor: Validation Screen for Agonists (AID 493127;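 active = calcium activation more than 3 SD above the typical response in the agonist read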;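 also: intracellular calcium rise by fluo-8 fluorescence before TRH EC20 addition; 0% is about no effect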); conditions: TRH receptor agonist cell assay; at 2 µM; stronger effect = higher value
# How it was run: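 Cells 2000/well, 10% FCS, 18 h 33.5C/5% CO2 → fluo-8 Ca dye, RT 30 min–1.5 h → FDSS baseline 10 × 1 s → compound added → 230 cycles (1 s/cycle) agonist mode. TRH controls.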
# [20] = target: Galactokinase (Homo sapiens) (UniProt P51570); assay: qHTS Validation Assay for Inhibitors of Human Galactokinase (GALK) (AID 493189); conditions: purified human GALK enzyme activity, qHTS 7-point titration; series mostly up to 57.5 µM; also: 0% is about no effect
# How it was run: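 Inhibition was measured as remaining ATP, detected by luciferase luminescence after a 1 h room-temperature reaction. Final conditions: 5 nM GALK, 100 uM galactose, 35 uM ATP, pH 8.0 HEPES buffer.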
# [21] = Validation screen for small molecules that induce DNA re-replication in SW480 colon adenocarcinoma cells (AID 504364); conditions: DNA re-replication phenotype (high-content imaging); series mostly up to 46.1 µM; also: potency is read from the fitted curve at half-maximal effect
# How it was run: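 250 cells/well; compound pinned in; 48 hr, 37 C, 5% CO2; Hoechst added, 40 min; nuclear fluorescence imaged, 405 ex / 500-530 em; re-replication scored as increase in high-intensity nuclei.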
# Chain of Phenylethanolamine N-methyltransferase (Homo sapiens) (P11086 whole entry, looked up): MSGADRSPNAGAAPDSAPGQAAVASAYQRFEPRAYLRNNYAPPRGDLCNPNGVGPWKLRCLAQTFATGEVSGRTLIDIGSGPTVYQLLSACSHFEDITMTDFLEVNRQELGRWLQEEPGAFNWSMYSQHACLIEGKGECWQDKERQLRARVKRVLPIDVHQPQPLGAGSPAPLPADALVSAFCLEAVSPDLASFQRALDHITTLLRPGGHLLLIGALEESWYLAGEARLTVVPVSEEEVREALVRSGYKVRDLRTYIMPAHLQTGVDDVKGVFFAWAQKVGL
# Chain of Nicotinamide N-methyltransferase (Homo sapiens) (P40261 whole entry, looked up): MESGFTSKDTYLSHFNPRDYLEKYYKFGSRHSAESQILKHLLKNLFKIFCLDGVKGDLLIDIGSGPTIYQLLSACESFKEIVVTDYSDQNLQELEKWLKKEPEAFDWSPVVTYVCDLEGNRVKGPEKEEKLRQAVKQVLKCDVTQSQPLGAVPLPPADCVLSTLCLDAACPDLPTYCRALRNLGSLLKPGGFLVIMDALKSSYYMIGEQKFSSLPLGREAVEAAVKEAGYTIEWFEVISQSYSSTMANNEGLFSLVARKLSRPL
# Chain of Catechol O-methyltransferase (Homo sapiens) (P21964 whole entry, looked up): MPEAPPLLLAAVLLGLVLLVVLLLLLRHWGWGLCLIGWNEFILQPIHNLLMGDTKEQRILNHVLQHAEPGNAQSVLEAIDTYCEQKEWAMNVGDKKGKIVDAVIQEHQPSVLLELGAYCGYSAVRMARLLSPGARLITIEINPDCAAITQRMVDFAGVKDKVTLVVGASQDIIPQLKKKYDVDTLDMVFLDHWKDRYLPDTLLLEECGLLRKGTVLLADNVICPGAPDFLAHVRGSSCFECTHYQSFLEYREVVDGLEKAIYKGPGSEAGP
# Chain of Thyrotropin-releasing hormone receptor (Homo sapiens) (P34981 whole entry, looked up): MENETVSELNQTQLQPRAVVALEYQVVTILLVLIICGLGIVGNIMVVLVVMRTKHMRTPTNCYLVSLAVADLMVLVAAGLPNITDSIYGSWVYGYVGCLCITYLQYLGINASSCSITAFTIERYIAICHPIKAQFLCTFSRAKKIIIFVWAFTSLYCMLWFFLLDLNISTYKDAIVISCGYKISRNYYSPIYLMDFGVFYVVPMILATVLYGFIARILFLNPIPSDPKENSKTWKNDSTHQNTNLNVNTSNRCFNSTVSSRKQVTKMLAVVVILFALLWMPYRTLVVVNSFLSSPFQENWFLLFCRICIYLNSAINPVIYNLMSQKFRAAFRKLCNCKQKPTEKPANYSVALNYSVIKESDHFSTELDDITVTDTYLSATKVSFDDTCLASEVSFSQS
# Chain of DNA repair nuclease/redox regulator APEX1 (Homo sapiens) (P27695 whole entry, looked up): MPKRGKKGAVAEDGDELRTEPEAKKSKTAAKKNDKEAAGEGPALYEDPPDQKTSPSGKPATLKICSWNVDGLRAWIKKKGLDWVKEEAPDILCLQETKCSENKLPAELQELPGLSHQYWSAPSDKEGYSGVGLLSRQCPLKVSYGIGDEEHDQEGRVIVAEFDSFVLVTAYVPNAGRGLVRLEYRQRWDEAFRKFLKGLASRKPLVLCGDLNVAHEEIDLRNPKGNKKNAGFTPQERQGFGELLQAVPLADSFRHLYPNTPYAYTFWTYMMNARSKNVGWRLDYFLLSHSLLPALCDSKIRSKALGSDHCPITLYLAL
# Chain of ATP-dependent DNA helicase Q1 (Homo sapiens) (P46063 whole entry, looked up): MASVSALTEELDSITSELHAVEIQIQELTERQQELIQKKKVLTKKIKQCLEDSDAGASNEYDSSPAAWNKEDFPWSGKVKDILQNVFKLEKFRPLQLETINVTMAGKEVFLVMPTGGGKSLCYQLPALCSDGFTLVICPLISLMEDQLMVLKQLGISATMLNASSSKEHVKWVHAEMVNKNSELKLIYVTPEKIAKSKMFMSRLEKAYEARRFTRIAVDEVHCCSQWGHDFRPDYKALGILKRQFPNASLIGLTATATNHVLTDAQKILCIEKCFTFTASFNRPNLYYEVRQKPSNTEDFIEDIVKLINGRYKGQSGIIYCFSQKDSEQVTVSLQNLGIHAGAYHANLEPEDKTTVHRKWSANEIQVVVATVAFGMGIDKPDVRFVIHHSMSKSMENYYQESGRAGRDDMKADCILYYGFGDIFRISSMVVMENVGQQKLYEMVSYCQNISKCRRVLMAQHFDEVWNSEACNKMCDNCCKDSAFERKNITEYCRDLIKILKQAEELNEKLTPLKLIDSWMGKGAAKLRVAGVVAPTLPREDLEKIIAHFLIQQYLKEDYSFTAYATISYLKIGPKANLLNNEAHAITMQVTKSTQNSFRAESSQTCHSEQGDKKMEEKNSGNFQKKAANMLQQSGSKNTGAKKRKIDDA
# Chain of Galactokinase (Homo sapiens) (P51570 whole entry, looked up): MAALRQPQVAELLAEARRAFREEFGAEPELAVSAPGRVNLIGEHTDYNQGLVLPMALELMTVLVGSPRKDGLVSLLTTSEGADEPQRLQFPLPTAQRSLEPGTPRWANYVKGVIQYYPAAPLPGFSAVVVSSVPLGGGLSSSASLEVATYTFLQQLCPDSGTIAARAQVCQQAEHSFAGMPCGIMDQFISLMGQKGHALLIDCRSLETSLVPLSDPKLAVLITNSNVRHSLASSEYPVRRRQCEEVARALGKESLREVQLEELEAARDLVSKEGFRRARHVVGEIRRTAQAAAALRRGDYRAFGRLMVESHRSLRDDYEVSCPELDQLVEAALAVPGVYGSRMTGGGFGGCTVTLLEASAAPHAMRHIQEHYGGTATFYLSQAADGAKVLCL
# Chain of Ferritin light chain (Equus caballus) (P02791 2-175 limits assumed): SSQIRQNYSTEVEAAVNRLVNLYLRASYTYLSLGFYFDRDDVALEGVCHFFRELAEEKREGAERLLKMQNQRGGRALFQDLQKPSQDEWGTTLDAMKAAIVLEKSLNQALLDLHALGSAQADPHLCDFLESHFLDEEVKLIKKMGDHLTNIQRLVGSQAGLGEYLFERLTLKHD
# Chain of Transient receptor potential cation channel subfamily V member 1 (Homo sapiens) (Q8NER1 whole entry, looked up): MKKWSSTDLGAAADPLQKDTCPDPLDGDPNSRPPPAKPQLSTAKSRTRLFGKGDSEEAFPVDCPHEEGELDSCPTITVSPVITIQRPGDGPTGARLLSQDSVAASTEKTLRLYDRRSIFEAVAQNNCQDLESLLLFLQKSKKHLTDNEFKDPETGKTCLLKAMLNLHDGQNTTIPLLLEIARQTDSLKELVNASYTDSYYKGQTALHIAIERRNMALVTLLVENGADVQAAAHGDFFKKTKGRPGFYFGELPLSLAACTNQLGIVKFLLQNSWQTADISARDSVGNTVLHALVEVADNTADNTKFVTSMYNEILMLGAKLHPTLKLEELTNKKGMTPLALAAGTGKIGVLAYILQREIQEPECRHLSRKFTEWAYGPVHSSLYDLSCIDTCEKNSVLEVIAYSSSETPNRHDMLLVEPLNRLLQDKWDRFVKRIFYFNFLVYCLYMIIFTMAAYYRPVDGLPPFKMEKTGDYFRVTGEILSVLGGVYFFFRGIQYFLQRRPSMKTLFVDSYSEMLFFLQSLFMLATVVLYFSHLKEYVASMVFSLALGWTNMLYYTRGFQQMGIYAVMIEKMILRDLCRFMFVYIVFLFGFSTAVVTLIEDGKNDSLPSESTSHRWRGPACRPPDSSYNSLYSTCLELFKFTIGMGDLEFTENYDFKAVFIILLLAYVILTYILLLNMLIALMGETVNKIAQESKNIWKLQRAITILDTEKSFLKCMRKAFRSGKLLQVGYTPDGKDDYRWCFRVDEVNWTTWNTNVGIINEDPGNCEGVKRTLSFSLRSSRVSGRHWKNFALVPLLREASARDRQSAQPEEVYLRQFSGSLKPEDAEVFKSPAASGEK
# Chain of Thyrotropin receptor (Homo sapiens) (P16473 whole entry, looked up): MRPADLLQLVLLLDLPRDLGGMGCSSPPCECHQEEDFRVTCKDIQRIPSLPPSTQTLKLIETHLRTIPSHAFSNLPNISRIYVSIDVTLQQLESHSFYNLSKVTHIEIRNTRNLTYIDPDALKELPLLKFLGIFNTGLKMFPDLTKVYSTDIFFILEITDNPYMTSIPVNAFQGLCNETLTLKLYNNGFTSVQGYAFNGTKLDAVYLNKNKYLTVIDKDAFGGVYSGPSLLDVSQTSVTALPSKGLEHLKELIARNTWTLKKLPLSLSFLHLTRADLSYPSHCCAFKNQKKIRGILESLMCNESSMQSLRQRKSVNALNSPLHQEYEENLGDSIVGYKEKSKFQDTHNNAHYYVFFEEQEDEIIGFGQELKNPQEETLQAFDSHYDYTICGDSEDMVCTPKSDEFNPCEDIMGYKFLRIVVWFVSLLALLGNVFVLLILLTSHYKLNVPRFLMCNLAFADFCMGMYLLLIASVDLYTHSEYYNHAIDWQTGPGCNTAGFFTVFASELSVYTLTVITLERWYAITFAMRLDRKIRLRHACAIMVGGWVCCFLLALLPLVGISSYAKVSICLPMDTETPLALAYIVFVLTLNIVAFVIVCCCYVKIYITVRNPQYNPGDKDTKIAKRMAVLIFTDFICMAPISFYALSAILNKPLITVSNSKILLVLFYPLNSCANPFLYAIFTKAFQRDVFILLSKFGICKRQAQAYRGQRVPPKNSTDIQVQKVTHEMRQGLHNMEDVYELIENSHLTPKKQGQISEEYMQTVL
compound,measurement,setting,value
CC(C)OCCCn1c(=O)c2ccccc2n2c(CCC(=O)N3CCN(c4cccc(Cl)c4)CC3)nnc12,activity,[1],0.543%
same,"activity change, negative = inhibition",[2],0%
same,activity,[3],-39.1%
same,activity,[4],-4.41%
O=C(O)c1ccc(Nc2nc3ccccc3n3cnnc23)cc1,activity,[1],-82.3%
same,Potency,[2],19.3 µM (active)
same,activity,[3],-79.6%
same,activity,[4],-46%
COc1ccc(CCNC(=O)CCc2nnc3n(CC(C)C)c(=O)c4ccccc4n23)cc1OC,activity,[1],-6.74%
same,"activity change, negative = inhibition",[2],-2.85%
same,activity,[3],-43.7%
same,activity,[4],-6.97%
COc1cc2c(cc1O)CCC1C2CC[C@]2(C)[C@@H](O)CC[C@@H]12 (stereo partly specified),Potency,[5],inactive
same,outcome,[6],inactive
same,Potency,[7],inactive
same,Potency,[8],inactive
same,Potency,[9],inactive
same,Potency,[10],inactive
same,Potency,[11],15.8 µM (active)
same,Potency,[12],inactive
same,outcome,[13],inactive
same,outcome,[14],inactive
same,Potency,[15],inactive
same,Potency,[16],inactive
same,outcome,[17],inactive
same,outcome,[18],inactive
same,activation,[19],1% (inactive)
same,outcome,[20],inactive
same,Potency,[21],4.61 µM (active)
CCCn1c(=O)c2ccccc2n2c(=O)n(CC(=O)c3cc(C)ccc3C)nc12,activity,[1],1.84%
same,"activity change, negative = inhibition",[2],0%
same,activity,[3],-36.8%
same,activity,[4],-0.0841%
COC1CCN(c2cc(-c3ccsc3)nc3c(C)noc23)CC1,activity,[1],-4.15%
same,"activity change, negative = inhibition",[2],-0.422% [at 85.7 µM]
same,activity,[3],-17%
same,activity,[4],-10.4%
CC1CCCCN1CCCNC(=O)Cn1ccc2cc(S(=O)(=O)N3CCCCC3)ccc21 (stereo unspecified),activity,[1],1.36%
same,"activity change, negative = inhibition",[2],0%
same,activity,[3],0.0396%
same,activity,[4],-0.622%
